# Screening data from PubChem BioAssay.
# Bfl-1 Bim block – inhibitors of Bim-Bfl-1 interaction, human; Bead-based flow cytometry, Bim-Bfl-1 binding inhibition; AID 1008; inhibition, % at 10 µM; 190,000 tested, 0.12% active;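 also: 0% = wells without compound plus tracer and 100% = blocker peptide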
# Bim-Bcl-B – human Bim-Bcl-B interaction inhibition; Q9HD36; bead-based flow cytometry, Bim peptide-Bcl-B binding; inhibition, % at 10 µM; 190,000 tested, 0.073% active; AID 951;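 also: 0% = tracer peptide without compound and 100% = reference inhibitor peptide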
# Target sequence (Q9HD36 whole entry, looked up): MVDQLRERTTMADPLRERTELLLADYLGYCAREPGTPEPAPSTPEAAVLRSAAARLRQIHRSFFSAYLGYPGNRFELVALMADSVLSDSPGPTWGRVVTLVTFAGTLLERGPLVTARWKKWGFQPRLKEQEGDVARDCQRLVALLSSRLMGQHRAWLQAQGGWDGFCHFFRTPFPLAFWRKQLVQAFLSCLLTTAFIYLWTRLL
# Bim-Bcl-XL – human Bim-Bcl-XL interaction inhibition; Q07817; Bim peptide-Bcl-XL binding, bead flow cytometry, fluorescence; inhibition, % at 10 µM; 190,000 tested, 0.04% active; AID 1007
# Target sequence (Q07817 whole entry, looked up): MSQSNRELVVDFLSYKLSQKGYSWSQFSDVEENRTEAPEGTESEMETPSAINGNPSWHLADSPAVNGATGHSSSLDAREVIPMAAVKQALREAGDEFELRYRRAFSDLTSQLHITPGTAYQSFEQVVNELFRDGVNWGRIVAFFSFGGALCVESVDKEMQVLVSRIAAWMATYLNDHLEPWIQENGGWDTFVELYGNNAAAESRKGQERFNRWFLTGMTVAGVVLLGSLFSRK
# Bim-Bcl-2 – human Bim-Bcl-2 interaction inhibition; P10415; Bead-based flow cytometry, Bim peptide-Bcl-2 binding; inhibition, % at 10 µM; 190,000 tested, 0.06% active; AID 950; in the data active = inhibition above about 40%;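 also: 0% = no compound wells with probe peptide and 100% = reference peptide inhibitor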
# Bcl-W Bim block – disrupts Bim peptide binding to human Bcl-W. Q92843. bead-based flow cytometry. inhibition, % at 10 µM. 190,000 tested, 0.02% active. AID 952;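 also: 0% = bound tracer without compound and 100% = peptide blocker; higher means less fluorescent Bim peptide bound to Bcl-W beads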
# * marks the source's active call; other numbers are inactive results; x = no result shown. Only some compounds are listed: those with a hit (about 0.2% of all), similar ones and a draw of the others. Rule as the data show it, unless noted: active = inhibition above about 40%.
SMILES,Bfl-1 Bim block,Bim-Bcl-B,Bim-Bcl-XL,Bim-Bcl-2,Bcl-W Bim block
COc1ccc(-c2noc(COc3ccc4c(c3)OCO4)n2)cc1OC,x,x,23,85*,18
CCOC(=O)C1CCCN(c2ncnc3c2cnn3-c2cccc(C)c2)C1 (configuration not stated),47*,26,46*,33,30
CN1CCN(C2=C(Cl)C(=O)N(C3CCCCC3)C2=O)CC1,-12,-11,-3,-6,0
O=C(NC1CCCC1)c1ccc2nc(-c3ccco3)c(-c3ccco3)nc2c1,3,2,2,4,6
CCN(C(=S)NC(=O)CCc1ccccc1)c1ccccc1,-3,-1,-3,-2,-2
CNC(=O)CC1C(=O)N(Cc2ccccc2)C(=S)N1NC(=O)c1cccc(F)c1 (configuration not stated),40*,25,40*,27,28
Cc1ccc(NC(=O)CC2C(=O)N(Cc3ccccc3)C(=S)N2NC(=O)c2ccccc2)c(C)c1 (configuration not stated),-10,-12,-8,-12,-7
O=C(CNC(=O)c1ccco1)NCC(=O)OCc1ccccc1Br,x,x,29,89*,23
CC1CCN(C2(O)C(=O)Nc3ccc(Br)cc32)CC1 (configuration not stated),6,57*,63*,47*,17
O=C(CCN1CCOCC1)NNC(=O)/C(=C/c1ccccc1)NC(=O)c1ccccc1,-11,-12,-5,-5,-4
CNC(=S)N/N=C/C1=CCC2CC1C2(C)C (configuration not stated),52*,65*,2,69*,13
O=C(OCc1cnc(Cl)s1)c1ccccc1Cl,-13,-4,-4,-5,-2
CCc1cccc(NC2c3ccccc3C(=O)N2c2cccnc2)c1 (configuration not stated),4,5,5,3,3
COc1ccc(NC(=O)/C(Cl)=C(/Cl)S(=O)Cc2ccc(Cl)cc2)cn1 (configuration not stated),40*,-11,0,7,3
CN1C(=O)C(CC(=O)NC2CCCCC2)SC1=Nc1ccccc1 (configuration not stated),-4,-1,-6,-1,-2
O=C(C1CCC(Cn2c(=S)[nH]c3ccccc3c2=O)CC1)N1CCN(c2ccccn2)CC1 (configuration not stated),13,52*,7,37,7
COc1c(F)c(F)c(C(=O)Nc2ccccc2N2CCN(C(C)=O)CC2)c(F)c1F,-5,-3,-3,-7,-6
COc1ccc(Nc2nc(-c3c(C)nc4ncccn34)cs2)cc1,15,12,36,8,17
CC1(C)C2CC=C(/C=N/NC(=S)NCCc3ccccc3)C1C2 (configuration not stated),-3,1,0,1,1
O=C(C1CCC(Cn2c(=S)[nH]c3ccccc3c2=O)CC1)N1CCOCC1 (configuration not stated),-3,-2,-2,-3,0
CNc1ccc(Br)cc(C(=O)/C=C/c2ccc(OC)cc2)c1=O,18,-8,0,8,10
Cc1cccc(NC(=S)N2CCn3cccc3C2c2cccnc2)c1 (configuration not stated),0,41*,-3,5,-1
COc1cccc2c1C(=O)c1c(O)c3c(c(O)c1C2=O)C[C@@](O)(C(=O)CO)C[C@@H]3O[C@H]1C[C@H](N)[C@H](O)[C@H](C)O1,60*,86*,57*,54*,59*
O=C(NCc1ccc2c(c1)OCO2)c1n[nH]c(=O)c2ccccc12,-6,-2,-3,-3,-6
Cc1cccc(C2NC(c3cccc(C)c3)C([N+](=O)[O-])C(C)(C)C2[N+](=O)[O-])c1 (configuration not stated),-14,-8,-6,-6,-1
SMILES,Bfl-1 Bim block,Bim-Bcl-B,Bim-Bcl-XL,Bim-Bcl-2,Bcl-W Bim block
O=C(NCCO)c1ccc2nc(-c3ccco3)c(-c3ccco3)nc2c1,54*,5,12,18,28
COc1ccc(C(=O)NC(=S)N2CCNC(=O)C2)cc1Br,71*,70*,4,79*,3
Cc1ccc(S(=O)(=O)/N=C2/C=C(Sc3ncn[nH]3)C(=O)c3ccccc32)c(C)c1,69*,12,5,21,29
CN(C)S(=O)(=O)c1cccc(-c2nn(-c3ccccc3)cc2/C=C2\SC(=S)NC2=O)c1,41*,55*,43*,31,37
CCN(CC)C(=O)C1CCCN(c2ncnc3c2cnn3-c2cccc(C)c2)C1 (configuration not stated),-12,-1,1,-5,6
Cc1cc(N/C(=N/S(=O)(=O)c2cc(F)ccc2F)c2ccccc2)n(-c2ccccc2)n1,19,66*,16,50*,18
O=C(CN(Cc1ccccc1)C(=O)CCC(=O)Nc1ccccn1)NCc1ccco1,0,-2,1,1,1
CN1CCN(C2=C(Cl)C(=O)C(c3cnc(N4CCCCC4)s3)=C(Cl)C2=O)CC1,54*,58*,26,44*,30
COc1c(F)c(F)c(C(=O)Nc2ccccc2N2CCN(C(=O)C(C)C)CC2)c(F)c1F,x,x,18,83*,12
Brc1ccc(C2=Nc3cccc4cccc(c34)N2)o1,12,-5,-1,1,4
Cc1cc(N/C(=N/S(=O)(=O)c2ccc(F)cc2)c2ccccc2)n(-c2ccccc2)n1,-2,-2,-2,-1,-2
O=C(c1ccccc1)c1ccc2nc(-c3ccco3)c(-c3ccco3)nc2c1,47*,-9,12,26,26
O=C(NCc1ccco1)C1CC2CCC1C2 (configuration not stated),2,2,47*,1,4
c1ccc(CNc2nc(N3CCOCC3)nc(N3CCOCC3)n2)cc1,-2,-3,-1,-7,0
Cc1ccc(C)c(NC(=O)C(=O)NCc2ccccn2)c1,49*,27,46*,34,33
Nc1ccc(N2CCN(CCCCN3C(=O)C4CCCN4C3=O)CC2)cc1 (configuration not stated),8,63*,24,12,25
COc1ccc2oc(-c3ccccc3)c(C(=O)N3CCOCC3)c2c1,60*,81*,14,80*,8
Clc1nc(NCc2cccnc2)nc(N2CCOCC2)n1,22,73*,49*,23,47*
CCOC(=O)C1(CC/C(C)=N\NC(N)=O)CC(C)(C)OC1=O (configuration not stated),44*,-49,18,14,11
c1ccc(Nc2cccc(Nc3ccccc3)n2)cc1,68*,13,15,30,47*
CNC(=S)N(Cc1cccs1)Cc1cc2ccc(OC)cc2[nH]c1=O,47*,29,35,30,26
O=C(COC(=O)c1ccc(CNS(=O)(=O)c2ccc(F)c(Cl)c2)cc1)NCC1CCCCC1,-16,-6,-3,-7,-1
Cc1cc(C)nc(NS(=O)(=O)c2ccc(NC(=O)c3cccc(N4C(=O)CCC4=O)c3)cc2)n1,-1,-7,-4,-5,0
Cc1nc2ncccn2c1-c1csc(Nc2ccccc2)n1,-1,20,44*,5,24
